The text below walks through data of PubChem BioAssay (Tox21).

Records with an inconclusive call do not appear. Where a call stands in place of a potency, no number is given. The source made the active and inactive calls. Calls come from the whole dose curve.

This experiment can be described thus: qHTS assay to identify small molecule agonists of H2AX - cell viability counter screen (AID 1224847). Note: top concentration of the series differs between compounds; nearly all actives have a fitted effect of over 30% in size. The note with it: CHO-K1 viability, CellTiter-Glo luminescence, 3 h; series mostly up to 154 µM. The text has this: National Center for Advancing Translational Sciences [NCATS]
NIH Chemical Genomics Center [NCGC]
U.S. Environmental Protection Agency [EPA]
National Institutes of Environmental Health Sciences [NIEHS]
National Toxicology Program [NTP]
U.S. Food and Drug Administration [FDA]
HTRF phospho-H2AX (Ser139) assay (Cisbio Bioassays, US) enables the quantitative detection of the histone variant H2AX when phosphorylated on serine 139. When double-stranded DNA breaks, either by ionizing radiation or endogenous physiological processes, H2AX becomes phosphorylated at Ser139. This phospho-Ser139 serves as a sensitive biomarker for the detection of such breaks, localizing the site of DNA repair. So, HTRF phospho-H2AX Ser139 is a pertinent assay to study genome stability, the cell cycle, DNA repair, and it serves as a biomarker for cancer, and to understand aging. Wild type CHO-K1 cells were used to identify the inducers of Phospho-H2AX Ser 139 from the Tox21 compound collections. Also cytotoxicity of the Tox21 10K compound library against the CHO-K1 cell line was tested by measuring the cell viability using CellTiter-Glo assay (Promega, Madison, WI).
Tox21 Assay Protocol Summary:
The CHO-K1 cells suspended in culture medium containing 10% FBS were dispensed at 1000 cells/ 3 ul/well in 1536-well white wall/solid bottom plates (Greiner Bio-One North America, NC) using a Multidrop Combi (Thermo Fisher Scientific Inc., Waltham, MA). After the assay plates were incubated at 37C overnight, 23 nl of compounds at 15 concentrations (from 5-48 columns) or positive control (from 1 to 4 columns) were transferred to the assay plates using a Pintool station (Wako, San Diego, CA) into each well resulting in a final DMSO concentration of 0.76%. After 3hr incubation at 37C, 3 uL/well CellTiter-Glo luminescent cell viability reagent (Promega Corporation, Madison, WI) was added using a Flying Reagent Dispenser (FRD) (Aurora Discovery, CA). After incubation at room temperature for 30 min, the luminescence intensity was read using a ViewLux plate reader (PerkinElmer, Waltham, MA).
On the technique in general: In qHTS, concentration-response curves come from the screen itself.
`Cc1cccc(C)c1NC(=O)CN(CC(=O)O)CC(=O)O`: the Potency entry was “inactive”.
`O=C1OC(=O)C2C3C=CC(C3)C12` (stereo not given): the Potency result is “inactive”.
Consider `CC(=O)[O][Al]`, for which the Potency result is “inactive”.
Turning to `CC(C)(COC(=O)c1ccccc1)COC(=O)c1ccccc1`, the Potency result is “inactive”.
Same read-out and setting: the value for `C=C1[C@H]2CC[C@@H]3[C@H]2C(C)(C)CCC[C@]13C` was “inactive”; that for `COc1ccc(C(=O)N2CCN(CC(=O)N3CCOCC3)CC2)cc1` was “inactive”.
Consider `C=CCOc1ccccc1OCC(O)CNC(C)C` (stereo not given), for which the Potency entry was “inactive”.
On to `NCc1ccccc1Sc1ccccc1CO`, for which the Potency result is “inactive”.
With `COc1ccnc(CS(=O)c2nc3ccc(OC(F)F)cc3[nH]2)c1OC` (stereo not given), the Potency entry was “inactive”.
As for `C[C@@H]1C[C@H]2[C@@H]3CCC4=CC(=O)C=C[C@]4(C)[C@@]3(F)[C@@H](O)C[C@]2(C)[C@@]1(O)C(=O)COC(=O)c1ccncc1`, the Potency entry was “inactive”.
With `CCOC(=O)C(O)c1ccccc1` (stereo not given), the Potency result is “inactive”.
Turning to `NCC(=O)O`, the activity change, negative = cytotoxicity is 1.04% [at 31.6 µM] (inactive).
In the case of `O=C(O)C1(C(=O)Nc2ccc(Cl)cc2Cl)CC1`, the Potency result was “inactive”.
Consider `CC1=CCCC(C)(C)C12CCC(C)O2` (stereo not given), for which the Potency result is “inactive”.
On the same count and under the same terms, to `CCC(C)O` (stereo not given) belongs “inactive”.
On to `CCCCCCOC(=O)NC(=N)c1ccc(NCc2nc3cc(C(=O)N(CCC(=O)OCC)c4ccccn4)ccc3n2C)cc1`, for which the Potency entry is “inactive”.
Still for that read-out and setting: the value for `CN1CCC(=C2c3ccccc3Sc3ccccc32)CC1` was “inactive”; that for `Cc1ccc(C(=O)Oc2ccc(C(O)CNC(C)(C)C)cc2OC(=O)c2ccc(C)cc2)cc1` (stereo not given) was “inactive”; that for `CC(C)(C)Cl` was “inactive”.
Take `O=C(Cl)c1cc(C(=O)Cl)cc(C(=O)Cl)c1`: the Potency entry is “inactive”.
With `CCCCC/C=C\C/C=C\CCCCCCCC(=O)NC(C)c1ccccc1` (stereo not given), the Potency entry is “inactive”.
`C=CC1CC2C=CC1C2` (stereo not given): the Potency result is “inactive”.
With `CCOC(=O)C(F)(F)F`, the Potency entry is “inactive”.
Turning to `CNC(=O)CN(CCN(CCN(CC(=O)[O-])CC(=O)NC)CC(=O)[O-])CC(=O)[O-].O.[Gd+3]`, the Potency entry was “inactive”.
In the case of `O=C(O)CC(=O)C(=O)O`, the Potency result was “inactive”.
For the compound `Nc1ccc(S(=O)(=O)Nc2ccccc2)cc1`, the Potency entry is “inactive”.
The same measure, in the same setting: to `O=C(O)C1(C(=O)O)CCC1.[NH2-].[NH2-].[Pt+2]` belongs “inactive”; to `c1ccc(-c2ccccn2)nc1`, “inactive”.
On to `C/C(=C(\CCOP(=O)(O)O)SC(=O)c1ccccc1)N(C=O)Cc1cnc(C)nc1N`, for which the activity change, negative = cytotoxicity is 0.972% [at 14 µM] (inactive).
For `CN1CCN(C(c2ccccc2)c2ccccc2)CC1`, the Potency entry is “inactive”.
On to `Cc1c(N)cccc1[N+](=O)[O-]`, for which the Potency entry is “inactive”.
Still for that read-out and setting: to `CC(CC=O)c1ccccc1` (stereo not given) belongs “inactive”; to `C[C@H]1C[C@H]2[C@@H]3CCC4=CC(=O)C=C[C@]4(C)[C@@]3(Cl)[C@@H](O)C[C@]2(C)[C@@]1(O)C(=O)CO`, “inactive”; to `COc1ccc(-c2nc3ccc(C4=NNC(=O)CC4C)cc3[nH]2)cc1` (stereo not given), “inactive”.
Same read-out and setting: the value for `CC(C)O.CC(C)O.CCOC(=O)/C=C(\C)O.CCOC(=O)/C=C(\C)O.[Ti]` was “inactive”.
As for `Nc1ccccc1S(=O)(=O)c1ccccc1`, the Potency result was “inactive”.
On to `O=C(O)c1nc(Cl)c(Cl)c(Cl)c1Cl`, for which the Potency result is “inactive”.
Take `CCOCC(O)COc1ccc(NC(=O)CC[S+](C)C)cc1` (stereo not given): the Potency entry was “inactive”.
Still for that read-out and setting: to `COc1cccc(N(C)C(=S)Oc2ccc3c(c2)CCCC3)n1` belongs “inactive”; to `CC(=O)NO`, “inactive”.
